The panel holds about 83,000 compounds, 20% with a hit somewhere; the sample as a whole holds those more often.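 48-hour exposure, single concentration, 96-well plates; percent growth endpoint where 0 means no net growth. Active: below 10.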 Calls of active or inactive are those of the source.

The test system of the first assay is RXF 393 renal. In words: NCI-60 one-dose screen, 48 h (100 = growth as untreated, 0 = no growth, -100 = all killed). As to conditions: 10 µM unless noted.
For `N#CCCN=Nc1c(O)[nH]c2ccc([N+](=O)[O-])cc12`, the growth was 106% (inactive).
The same measure, in the same setting: the value for `COc1cc(-c2ccc3c(c2)NC(=O)/C3=C\c2ccc[nH]2)ccc1O` was 17.8% (inactive); that for `C=C(C)[C@@H]1CC[C@]2(C(N)=O)CC[C@]3(C)[C@H](CC[C@@H]4[C@@]5(C)C/C(=C/c6ccco6)C(=O)C(C)(C)[C@@H]5CC[C@]43C)[C@@H]12` was 94.2% (inactive); that for `O=C1Nc2c(ccc(Cl)c2Cl)/C1=C\c1cc(C(F)(F)F)cc(C(F)(F)F)c1` was 21.8% (inactive).
In the case of `COc1cc2c(cc1-c1c(C)noc1C)ncc1nc(C3CCOCC3)n([C@@H](C)COC(F)F)c12`, the growth was 59.4% (inactive).
Take `O=C1Nc2c(ccc(Cl)c2Cl)/C1=C\c1ccc(C(F)(F)F)cc1`: the growth is 77.4% (inactive).
As to `C[n+]1ccccc1/C=C/c1ccc2cccc(O)c2n1`, the growth was 48.4% (inactive).
In the case of `COc1ccc(/C=C/c2nc3ccccc3nc2/C=C/c2ccc(OC)cc2)cc1`, the growth was 80.3% (inactive).
On to `C=CC(=O)Nc1cccc(-c2nc(SC)nc(NCCN3CCOCC3)c2C#N)c1`, for which the growth was 89.7% (inactive).
As for `COc1cc2nc(N3CCCC3)nc(NCc3ccccc3)c2cc1OC`, the growth was 35.7% (inactive).
As to `COc1cc(CNc2oc(-c3ccccc3)c(-c3ccccc3)c2C#N)cc(CN2CCN(C)CC2)c1O`, the growth is 42.8% (inactive).
As to `O=C(/C=C/c1cc(CN2CCOCC2)c(O)c2ncccc12)c1cc(CN2CCOCC2)c(O)c2ncccc12`, the growth is 35.3% (inactive).
On the same count and under the same terms, next, `CSc1nc(NCCO)c(C#N)c(-c2cccc([N+](=O)[O-])c2)n1`: 104% (inactive); `CCN(CC)c1ccc(-c2cc(-c3cc(OC)c(OC)c(OC)c3)nc(N3CCOCC3)c2C#N)cc1`: -9.31% (active); `COc1ccc2[nH]cc(-c3noc(C(=O)c4cn(C)c5ccc(F)cc45)n3)c2c1`: 116% (inactive).
The same measure, in the same setting: next, `CCCc1cc(=O)n2c(C(=O)Nc3cccc(C(=O)OCC)c3)c(C(=O)Nc3ccc(F)cc3)sc2n1`: -27.2% [30 µM] (active); `O=S(=O)(Nc1ccc(I)cc1F)c1ccc(-c2cnc(C3CC3)o2)cc1`: 73% (inactive).
Regarding `COC(=O)c1cccc(NC(=O)c2ccc(-c3cccc(N)c3)o2)c1`, the growth was 102% (inactive).
As for `O=C(/C=C/c1ccccc1)c1ccc(O)c(CN2CCN(c3cc4c(cc3F)c(=O)c(C(=O)O)cn4C3CC3)CC2)c1`, the growth was 17.4% (inactive).
The same measure, in the same setting: the value for `Cc1[nH]c(-c2cc(N)ccc2Cl)c2c1C(=O)CCCC2` was 19.6% (inactive).
Consider `Nc1nc2ncc(CCNc3ccc(C(=O)O)cc3)nc2c(=O)[nH]1`, for which the growth was 112% (inactive).
`O=C1c2cc3c(cc2-c2c1c1ccc(F)cc1c(=O)n2CCCNCCO)OCO3`: the growth was -92.4% (active).
As to `N#C/C(=C\c1ccc(-c2cc(C(F)(F)F)ccc2Cl)o1)c1nc(-c2ccco2)cs1`, the growth is 112% (inactive).
For `O=c1cc(CSc2nnc(-c3ccc(F)cc3)o2)c2ccc3ccccc3c2o1`, the growth is 107% (inactive).
Still for that read-out and setting: next, `C=C(C)[C@@H]1CC[C@]2(C(=O)OC)CC[C@]3(C)[C@H](CC[C@@H]4[C@@]5(C)C/C(=C/c6cccc(I)c6)C(=O)C(C)(C)[C@@H]5CC[C@]43C)[C@@H]12`: 88.1% (inactive); `O=C1OCC2=C1C(c1ccncc1)c1cc3c(cc1N2CCO)OCO3` (stereo unspecified): 99.3% (inactive).
As to `COC(=O)c1ccc(NC(=O)c2ccc(-c3cccc([N+](=O)[O-])c3)o2)cc1`, the growth is 92.7% (inactive).
As to `O=c1cc(/C(=C2/C=CC=N2)c2ccc[nH]2)c2cc(Cl)ccc2o1`, the growth is -29.1% (active).
Regarding `COc1ccc2nc(NC(=O)CSc3nnc4n3S(=O)(=O)c3ccccc3N4c3ccccc3)sc2c1`, the growth was 23% (inactive).
On to `Cc1cc(C)nc(SC2=C(Nc3ccc(C)c(Cl)c3)C(=O)N(Cc3ccccc3)C2=O)n1`, for which the growth was 51.4% [30 µM] (inactive).
Same read-out and setting: the value for `CC(C)C1=C[C@@]23CC[C@@H]4[C@](C)(CCC[C@@]4(C)C(=O)N4CCCNCC4)[C@H]2C[C@@H]1[C@H]1C(=O)CCC(=O)[C@H]13` was 104% (inactive).
As for `O=C1C=C(OCC=C(Cl)Cl)C(=O)c2ccccc21`, the growth was 86.6% (inactive).
`COc1cccc(/C=C2\SC(=Nc3ccc(NC(C)=O)cc3)NC2=O)c1OC`: the growth was 83.1% (inactive).
The same measure, in the same setting: next, `C=CCSSc1ncnc2c1ncn2C1OC(CO)C(O)C1O` (stereo unspecified): 34.6% (inactive); `Cc1ncc(C(=O)Nc2ccc(CN3CCN(C)CC3)c(C(F)(F)F)c2)cc1C#Cc1cnc2cccnn12`: -58.1% (active).
For `NNCCc1ccc(NC(=O)CCCc2ccc(/C=C/C(=O)NO)cc2)cc1`, the growth is 63.6% (inactive).
As to `COc1cc2c(cc1-c1c(C)noc1C)ncc1nc(C3CCOCC3)n([C@H](C)COC(F)F)c12`, the growth is 54.8% (inactive).
With `C=CC(=O)Nc1cccc(-c2nc(SC)nc(NCCc3ccc(OC)c(OC)c3)c2C#N)c1`, the growth is 59.4% (inactive).

The test system of a further assay is SF-268 CNS. The description is as above. To be noted: 10 µM unless noted.
As for `N#CCCN=Nc1c(O)[nH]c2ccc([N+](=O)[O-])cc12`, the growth was 94.9% (inactive).
On the same count and under the same terms, the value for `COc1cc(-c2ccc3c(c2)NC(=O)/C3=C\c2ccc[nH]2)ccc1O` was 31.1% (inactive); that for `C=C(C)[C@@H]1CC[C@]2(C(N)=O)CC[C@]3(C)[C@H](CC[C@@H]4[C@@]5(C)C/C(=C/c6ccco6)C(=O)C(C)(C)[C@@H]5CC[C@]43C)[C@@H]12` was 90.9% (inactive).
As to `O=C1Nc2c(ccc(Cl)c2Cl)/C1=C\c1cc(C(F)(F)F)cc(C(F)(F)F)c1`, the growth is 9.57% (active).
Take `COc1cc2c(cc1-c1c(C)noc1C)ncc1nc(C3CCOCC3)n([C@@H](C)COC(F)F)c12`: the growth was 70.8% (inactive).
For the compound `O=C1Nc2c(ccc(Cl)c2Cl)/C1=C\c1ccc(C(F)(F)F)cc1`, the growth is 91.6% (inactive).
For the compound `C[n+]1ccccc1/C=C/c1ccc2cccc(O)c2n1`, the growth was 97.1% (inactive).
The same measure, in the same setting: the value for `COc1ccc(/C=C/c2nc3ccccc3nc2/C=C/c2ccc(OC)cc2)cc1` was 99.5% (inactive); that for `C=CC(=O)Nc1cccc(-c2nc(SC)nc(NCCN3CCOCC3)c2C#N)c1` was 83.8% (inactive); that for `COc1cc2nc(N3CCCC3)nc(NCc3ccccc3)c2cc1OC` was 87.6% (inactive).
On to `COc1cc(CNc2oc(-c3ccccc3)c(-c3ccccc3)c2C#N)cc(CN2CCN(C)CC2)c1O`, for which the growth is 69.8% (inactive).
Turning to `O=C(/C=C/c1cc(CN2CCOCC2)c(O)c2ncccc12)c1cc(CN2CCOCC2)c(O)c2ncccc12`, the growth is 30.2% (inactive).
Regarding `CSc1nc(NCCO)c(C#N)c(-c2cccc([N+](=O)[O-])c2)n1`, the growth is 95.6% (inactive).
Consider `CCN(CC)c1ccc(-c2cc(-c3cc(OC)c(OC)c(OC)c3)nc(N3CCOCC3)c2C#N)cc1`, for which the growth was 39.6% (inactive).
With `COc1ccc2[nH]cc(-c3noc(C(=O)c4cn(C)c5ccc(F)cc45)n3)c2c1`, the growth was 95.3% (inactive).
On to `CCCc1cc(=O)n2c(C(=O)Nc3cccc(C(=O)OCC)c3)c(C(=O)Nc3ccc(F)cc3)sc2n1`, for which the growth was 57.5% [30 µM] (inactive).
On to `O=S(=O)(Nc1ccc(I)cc1F)c1ccc(-c2cnc(C3CC3)o2)cc1`, for which the growth was 63.3% (inactive).
`COC(=O)c1cccc(NC(=O)c2ccc(-c3cccc(N)c3)o2)c1`: the growth is 100% (inactive).
Consider `O=C(/C=C/c1ccccc1)c1ccc(O)c(CN2CCN(c3cc4c(cc3F)c(=O)c(C(=O)O)cn4C3CC3)CC2)c1`, for which the growth was 28.1% (inactive).
Take `Cc1[nH]c(-c2cc(N)ccc2Cl)c2c1C(=O)CCCC2`: the growth is 53.5% (inactive).
Take `Nc1nc2ncc(CCNc3ccc(C(=O)O)cc3)nc2c(=O)[nH]1`: the growth was 120% (inactive).
Same read-out and setting: the value for `O=C1c2cc3c(cc2-c2c1c1ccc(F)cc1c(=O)n2CCCNCCO)OCO3` was -54.6% (active); that for `N#C/C(=C\c1ccc(-c2cc(C(F)(F)F)ccc2Cl)o1)c1nc(-c2ccco2)cs1` was 99.7% (inactive); that for `O=c1cc(CSc2nnc(-c3ccc(F)cc3)o2)c2ccc3ccccc3c2o1` was 96.4% (inactive).
Consider `C=C(C)[C@@H]1CC[C@]2(C(=O)OC)CC[C@]3(C)[C@H](CC[C@@H]4[C@@]5(C)C/C(=C/c6cccc(I)c6)C(=O)C(C)(C)[C@@H]5CC[C@]43C)[C@@H]12`, for which the growth was 95.1% (inactive).
Regarding `O=C1OCC2=C1C(c1ccncc1)c1cc3c(cc1N2CCO)OCO3` (stereo unspecified), the growth was 97.7% (inactive).
As to `COC(=O)c1ccc(NC(=O)c2ccc(-c3cccc([N+](=O)[O-])c3)o2)cc1`, the growth is 97.6% (inactive).
On to `O=c1cc(/C(=C2/C=CC=N2)c2ccc[nH]2)c2cc(Cl)ccc2o1`, for which the growth was 56.4% (inactive).
For the compound `COc1ccc2nc(NC(=O)CSc3nnc4n3S(=O)(=O)c3ccccc3N4c3ccccc3)sc2c1`, the growth is 71.9% (inactive).
Same read-out and setting: next, `Cc1cc(C)nc(SC2=C(Nc3ccc(C)c(Cl)c3)C(=O)N(Cc3ccccc3)C2=O)n1`: 64.6% [30 µM] (inactive); `CC(C)C1=C[C@@]23CC[C@@H]4[C@](C)(CCC[C@@]4(C)C(=O)N4CCCNCC4)[C@H]2C[C@@H]1[C@H]1C(=O)CCC(=O)[C@H]13`: 97.8% (inactive).
Take `O=C1C=C(OCC=C(Cl)Cl)C(=O)c2ccccc21`: the growth was 94.4% (inactive).
The same measure, in the same setting: next, `COc1cccc(/C=C2\SC(=Nc3ccc(NC(C)=O)cc3)NC2=O)c1OC`: 99% (inactive); `C=CCSSc1ncnc2c1ncn2C1OC(CO)C(O)C1O` (stereo unspecified): 28% (inactive); `Cc1ncc(C(=O)Nc2ccc(CN3CCN(C)CC3)c(C(F)(F)F)c2)cc1C#Cc1cnc2cccnn12`: -29.8% (active).
`NNCCc1ccc(NC(=O)CCCc2ccc(/C=C/C(=O)NO)cc2)cc1`: the growth was 45.3% (inactive).
Turning to `COc1cc2c(cc1-c1c(C)noc1C)ncc1nc(C3CCOCC3)n([C@H](C)COC(F)F)c12`, the growth is 65.5% (inactive).
As to `C=CC(=O)Nc1cccc(-c2nc(SC)nc(NCCc3ccc(OC)c(OC)c3)c2C#N)c1`, the growth is 61.9% (inactive).

(Values after PubChem BioAssay (NCI).)
